A word on the AC50: it is the midpoint of the concentration-response curve, whichever way the signal moves.

Molecules are shown by their SMILES. Activity calls are given as the source filed them. Rule for the calls: active = hit-call score of the fitted dose curve at least 0.9, where 1 is the maximum; inactive = score below 0.9.

Read-out in experiment [1]: Human Leukocyte Antigen - DR isotype (HLADR), HLA-DRA (gene 3122)
Put plainly: BSK_CASM3C_HLADR: BioMAP Diversity Plus: CASM3C Assay for Human Leukocyte Antigen - DR isotype (HLADR) Biomarker Activity (AID 2283043).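 Note: cell-surface HLA-DR protein level quantified by ELISA.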 Particulars: primary human coronary artery smooth muscle cells; actives raise or lower the signal.

Read-out in experiment [2]: Macrophage colony-stimulating factor (MCSF), CSF1 (gene 1435)
Put plainly: BSK_CASM3C_MCSF: BioMAP Diversity Plus: CASM3C Assay for Macrophage colony-stimulating factor (MCSF) Biomarker Activity (AID 2283044).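 Note: M-CSF protein amount quantified by ELISA after 24 h exposure.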 Particulars: primary human coronary artery smooth muscle cells; actives raise or lower the signal.

Read-out in experiment [3]: Low-density lipoprotein receptor (LDLR), LDLR (gene 3949)
As to the kind of experiment: BSK_CASM3C_LDLR: BioMAP Diversity Plus: CASM3C Assay for Low-density lipoprotein receptor (LDLR) Biomarker Activity (AID 2283045).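 Note: LDLR protein level on the cell surface quantified by ELISA.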 Particulars: primary human coronary artery smooth muscle cells; actives raise or lower the signal.

Read-out in experiment [4]: Monocyte Chemoattractant Protein-1 (MCP1), CCL2 (gene 6347)
As to the kind of experiment: BSK_CASM3C_MCP1: BioMAP Diversity Plus: CASM3C Assay for Monocyte Chemoattractant Protein-1 (MCP1) Biomarker Activity (AID 2283046).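 Note: MCP-1 level quantified by ELISA 24 h after dosing.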 Particulars: primary human coronary artery smooth muscle cells; actives raise or lower the signal.

Experiment [5] in a line: BSK_CASM3C_Proliferation: Cell Proliferation Assessment in the BioMAP Diversity Plus: CASM3C Assay (AID 2283047).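 Note: sulforhodamine B total protein stain as relative cell number at 560 nm; sub-confluent cells exposed 48 h before staining; fitted both ways against DMSO so gain or loss of cell number.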 Conditions: primary human coronary artery smooth muscle cells.
Read-out in experiment [6]: Monokine induced gamma interferon (MIG), CXCL9 (gene 4283)
As to the kind of experiment: BSK_CASM3C_MIG: BioMAP Diversity Plus: CASM3C Assay for Monokine induced gamma interferon (MIG) Biomarker Activity (AID 2283048).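 Note: MIG protein level measured by ELISA.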 Conditions: primary human coronary artery smooth muscle cells; actives raise or lower the signal.

Read-out in experiment [7]: serum amyloid A (SAA), SAA1 (gene 6288)
Put plainly: BSK_CASM3C_SAA: BioMAP Diversity Plus: CASM3C Assay for serum amyloid A (SAA) Biomarker Activity (AID 2283049).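 Note: SAA protein level quantified by ELISA.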 Particulars: primary human coronary artery smooth muscle cells; actives raise or lower the signal.

Experiment [8] can be described thus: BSK_CASM3C_SRB: Viability Assessment in the BioMAP Diversity Plus: CASM3C Assay (AID 2283050).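 Note: cells exposed to compound for 24 h.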 Conditions: primary human coronary artery smooth muscle cells.
Read-out in experiment [9]: Thrombomodulin, THBD (gene 7056)
Put plainly: BSK_CASM3C_Thrombomodulin: BioMAP Diversity Plus: CASM3C Assay for Thrombomodulin Biomarker Activity (AID 2283051).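 Note: thrombomodulin protein level measured by ELISA 24 h after dosing.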 Conditions: primary human coronary artery smooth muscle cells; actives raise or lower the signal.

Read-out in experiment [10]: Tissue Factor, F3 (gene 2152)
As to the kind of experiment: BSK_CASM3C_TissueFactor: BioMAP Diversity Plus: CASM3C Assay for Tissue Factor Biomarker Activity (AID 2283052).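 Note: cell surface tissue factor protein level read by ELISA.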 Conditions: primary human coronary artery smooth muscle cells; actives raise or lower the signal.

Read-out in experiment [11]: Interferon-gamma inducible Protein 10 (IP10), CXCL10 (gene 3627)
As to the kind of experiment: BSK_hDFCGF_IP10: BioMAP Diversity Plus: hDFCGF Assay for Interferon-gamma inducible Protein 10 (IP10) Biomarker Activity (AID 2283053). Conditions: primary human foreskin fibroblasts; actives raise or lower the signal. The gist of the method: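 ELISA read-out of IP-10 (CXCL10) from primary human skin fibroblasts, 24 h after compound addition. Gain or loss of signal versus DMSO baseline, bidirectional curve fitting.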

Read-out in experiment [12]: Urokinase-type plasminogen activator receptor (uPAR), PLAUR (gene 5329)
Put plainly: BSK_CASM3C_uPAR: BioMAP Diversity Plus: CASM3C Assay for Urokinase-type plasminogen activator receptor (uPAR) Biomarker Activity (AID 2283054).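 Note: cell-surface uPAR protein level quantified by ELISA.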 Conditions: primary human coronary artery smooth muscle cells; actives raise or lower the signal.

Read-out in experiment [13]: Vascular cell adhesion molecule 1 (VCAM1), VCAM1 (gene 7412)
As to the kind of experiment: BSK_CASM3C_VCAM1: BioMAP Diversity Plus: CASM3C Assay for Vascular cell adhesion molecule 1 (VCAM1) Biomarker Activity (AID 2283055).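 Note: VCAM-1 protein level quantified by ELISA on the cells.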 Conditions: primary human coronary artery smooth muscle cells; actives raise or lower the signal.

Read-out in experiment [14]: Collagen III, COL3A1 (gene 1281)
As to the kind of experiment: BSK_hDFCGF_CollagenIII: BioMAP Diversity Plus: hDFCGF Assay for Collagen III Biomarker Activity (AID 2283056). Particulars: primary human foreskin fibroblasts; actives raise or lower the signal. The gist of the method:
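hDFCGF primary human dermal fibroblasts; 24 h chemical exposure; collagen III by ELISA; bidirectional curve fit vs DMSO baseline (gain or loss of signal).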

Read-out in experiment [15]: Epidermal growth factor receptor (EGFR), EGFR (gene 1956)
As to the kind of experiment: BSK_hDFCGF_EGFR: BioMAP Diversity Plus: hDFCGF Assay for Epidermal growth factor receptor (EGFR) Biomarker Activity (AID 2283057). Particulars: primary human foreskin fibroblasts; actives raise or lower the signal. The gist of the method: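 ELISA readout of EGFR on human dermal fibroblasts (primary foreskin cells), 24 h post-dosing; bidirectional curve fit vs DMSO baseline, gain or loss of signal scored.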

Read-out in experiment [16]: Interleukin-8 (IL8), CXCL8 (gene 3576)
As to the kind of experiment: BSK_hDFCGF_IL8: BioMAP Diversity Plus: hDFCGF Assay for Interleukin-8 (IL8) Biomarker Activity (AID 2283058). Particulars: primary human foreskin fibroblasts; actives raise or lower the signal. The gist of the method: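 ELISA read-out of IL-8 from primary human foreskin fibroblast cultures taken 24 h after dosing; values are bidirectional fits relative to DMSO vehicle.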

The nature of experiment [17]: BSK_hDFCGF_Proliferation: Cell Proliferation Assessment in the BioMAP Diversity Plus: hDFCGF Assay (AID 2283059).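 Note: curves fitted for both rise and fall of signal versus DMSO baseline.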 Conditions: primary human foreskin fibroblasts. The essentials:
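Sub-confluent human foreskin fibroblast cultures receive test chemical […]. Relative cell number is quantified by sulforhodamine B staining (0.1%, after 10% TCA fixation) at 560 nm, with bidirectional fitting referenced to DMSO.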

Read-out in experiment [18]: Macrophage colony-stimulating factor (MCSF), CSF1 (gene 1435)
As to the kind of experiment: BSK_hDFCGF_MCSF: BioMAP Diversity Plus: hDFCGF Assay for Macrophage colony-stimulating factor (MCSF) Biomarker Activity (AID 2283060). Particulars: primary human foreskin fibroblasts; actives raise or lower the signal. The essentials: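 ELISA read-out of M-CSF in human dermal foreskin fibroblast cultures, 24 h after chemical dosing; gain or loss of signal fitted bidirectionally relative to DMSO baseline.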

Experiment [19] can be described thus: BSK_hDFCGF_SRB: Viability Assessment in the BioMAP Diversity Plus: hDFCGF Assay (AID 2283061).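 Note: cells exposed to compound for 24 h before the read.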 Conditions: primary human foreskin fibroblasts. The gist of the method:
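Primary human foreskin fibroblasts; 24 h post-dose; fixed 10% TCA, stained 0.1% SRB, A560 read; total protein as overt cytotoxicity measure; curves fit bidirectionally vs DMSO control.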

Read-out in experiment [20]: TIMP metallopeptidase inhibitor 1 (TIMP1), TIMP1 (gene 7076)
Put plainly: BSK_hDFCGF_TIMP1: BioMAP Diversity Plus: hDFCGF Assay for TIMP metallopeptidase inhibitor 1 (TIMP1) Biomarker Activity (AID 2283062). Conditions: primary human foreskin fibroblasts; actives raise or lower the signal. The essentials: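 ELISA readout of TIMP-1 from human dermal foreskin fibroblast cultures 24 h post-dosing. Curves were fitted in both directions against DMSO baseline, with SRB total-protein staining in parallel cultures as a cytotoxicity check.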

`O=c1ccc2ccccc2o1`: the result in [1], in [2], in experiment [3], in experiment [4], in [5] and in experiment [6] was inactive. Further, the outcome in experiment [8], in [9], in [10], in experiment [11], in experiment [12] and in experiment [13] was inactive. In addition, the result in experiment [14], in experiment [15], in experiment [16], in experiment [18], in experiment [19] and in experiment [20] was inactive. The AC50 in experiment [7] was 0.148 µM (active); in experiment [17], 8.81 µM (active).

In the case of `Cc1occc1C(=O)Nc1ccc(C(=O)N2CCC(F)(F)/C(=C\C(=O)N3CCC(N4CCCCC4)CC3)c3ccccc32)cc1`, the result in experiment [1], in experiment [2], in experiment [4], in [5], in [6] and in experiment [7] was inactive. In addition, the outcome in experiment [8], in experiment [9], in experiment [10], in experiment [11], in [12] and in experiment [13] was inactive. In addition, the result in experiment [14], in experiment [15], in experiment [16], in experiment [17], in [18] and in experiment [19] was inactive. Further, the result in [20] was inactive. In [3], the AC50 was 10.8 µM (active).

Take `Cc1c2ccccc2c(C)c2c1ccc1ccccc12`: the AC50 in experiment [1] was 20 µM (active); in experiment [5], 12.6 µM (active); in experiment [8], 20 µM (active); in experiment [9], 20 µM (active); in experiment [11], 6.29 µM (active); in [14] it was 1.73 µM (active). Also, the figures for the AC50 in experiment [15], in experiment [17] and in [18] were 5.45 µM (active), 7.26 µM (active) and 5.48 µM (active), respectively. Also, the outcome in experiment [2], in experiment [3], in experiment [4], in experiment [6], in experiment [7] and in experiment [10] was inactive. The outcome in [12], in [13], in [16], in experiment [19] and in experiment [20] was inactive.

Turning to `O=C=NCCCCCCN=C=O`, the outcome in experiment [1], in [2], in experiment [3], in experiment [4], in [5] and in experiment [6] was inactive. The result in experiment [7], in experiment [8], in experiment [9], in [10], in experiment [11] and in [12] was inactive. Besides, the outcome in [13], in experiment [14], in [15], in experiment [16], in experiment [17] and in experiment [18] was inactive. For the same compound, the result in [19] and in [20] was inactive.

With `O=c1[nH]sc2ccccc12`, the AC50 in experiment [1] is 5.36 µM (active); in experiment [2] it was 14.9 µM (active); in experiment [3], 12.7 µM (active); in experiment [4], 13.1 µM (active); in experiment [5] it was 1.89 µM (active); in experiment [6], 10.7 µM (active). Moreover, the AC50 in experiment [7] is 20.4 µM (active); in experiment [8], 17.3 µM (active); in [9], 4.73 µM (active); in [10] it was 28 µM (active); in experiment [11] it was 4.08 µM (active); in experiment [12], 11.3 µM (active). The AC50 in experiment [13] was 10.7 µM (active); in [14], 20 µM (active); in experiment [16], 20 µM (active); in experiment [17] it was 0.281 µM (active); in experiment [18], 3.22 µM (active); in experiment [19], 7.21 µM (active). Further, the AC50 in experiment [20] is 11.8 µM (active). Further, the outcome in experiment [15] was inactive.
